According to PubChem BioAssay (EPA / NIEHS):
Results filed as inconclusive are left out. Activity calls are given as the source filed them. The calls were made as follows: active = hit-call score of the fitted dose curve at least 0.9, where 1 is the maximum; inconclusive = response in the unintended direction; inactive = score below 0.9.

Legend:
[1] = TOX21_p53_BLA_p2_viability: Viability Assessment in the Tox21 HCT-116 p53 Agonism Beta-lactamase Assay, Phase 2 (AID 2283591);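 also: actives lower the ATP signal meaning cytotoxicity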
How it was run: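 Cytotoxicity readout: CellTiter-Glo ATP luminescence, 30 min at room temperature, after the beta-lactamase read. Cells were HCT116 exposed 16 h at 37C to compounds pin-transferred at 217-fold dilution from DMSO stocks.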

[2] = target: Cellular tumor antigen p53 (Homo sapiens) (UniProt P04637); experiment: TOX21_p53_BLA_p2_ratio: Tox21 HCT-116 p53 Agonism Beta-lactamase Assay, Ratio, Phase 2 (AID 2283592)
How it was run: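 Plated HCT116 p53-bla cells (4000/well) received compound after 5 h, then 16 h at 37C/5% CO2. CCF4-AM added, 2 h RT. Ratio of 460 to 530 nm emission taken as the p53 reporter signal.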

[3] = TOX21_p53_BLA_p3_viability: Viability Assessment in the Tox21 HCT-116 p53 Agonism Beta-lactamase Assay, Phase 3 (AID 2283593);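 also: cells exposed to compound for 16 h before reading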
How it was run: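 Cellular ATP was quantified by CellTiter-Glo luminescence, read after 30 min at room temperature. Beforehand, HCT116 cells (4000/well) received compound 5 h post-seeding, 217-fold diluted from DMSO, then incubated 16 h at 37C.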

[4] = target: Cellular tumor antigen p53 (Homo sapiens) (UniProt P04637); experiment: TOX21_p53_BLA_p3_ratio: Tox21 HCT-116 p53 Agonism Beta-lactamase Assay, Ratio, Phase 3 (AID 2283596)
How it was run: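 Cells were seeded at 4000/well, rested 5 h at 37C, then dosed with DMSO compound solutions (217-fold dilution) for 16 h. CCF4-AM substrate was loaded for 2 h at room temperature, and the 460/530 nm emission ratio was fitted for gain of signal versus DMSO.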

[5] = TOX21_p53_BLA_p4_viability: Viability Assessment in the Tox21 HCT-116 p53 Agonism Beta-lactamase Assay, Phase 4 (AID 2283597);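 also: hits lower the luminescence signal meaning cytotoxicity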
How it was run: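 Readout: ATP luminescence (CellTiter-Glo), measured 30 min after reagent addition at RT. The reagent followed a 2 h CCF4-AM incubation, and the cells had been exposed to compound for 16 h at 37C.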

[6] = target: Cellular tumor antigen p53 (Homo sapiens) (UniProt P04637); experiment: TOX21_p53_BLA_p5_ratio: Tox21 HCT-116 p53 Agonism Beta-lactamase Assay, Ratio, Phase 5 (AID 2283599)
How it was run: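 Beta-lactamase reporter ratio (blue 460 nm over green 530 nm, 405 nm excitation) after 2 h CCF4-AM loading, in HCT-116 cells exposed 16 h at 37 C to compounds pinned at 217-fold dilution. Increases relative to DMSO baseline scored.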

[7] = TOX21_p53_BLA_p5_viability: Viability Assessment in the Tox21 HCT-116 p53 Agonism Beta-lactamase Assay, Phase 5 (AID 2283600)
How it was run: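 Workflow: seed 4000 cells per well, wait 5 h, add compounds (DMSO, 217-fold dilution), incubate 16 h, load CCF4-AM 2 h, add CellTiter-Glo, read luminescence after 30 min.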

[8] = target: Cellular tumor antigen p53 (Homo sapiens) (UniProt P04637); experiment: TOX21_p53_BLA_p4_ratio: Tox21 HCT-116 p53 Agonism Beta-lactamase Assay, Ratio, Phase 4 (AID 2283601)
How it was run: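 Signal is the blue/green (460nm/530nm) ratio of cleaved versus uncleaved CCF4-AM substrate, read after 2 h substrate loading. Cells were HCT116 carrying the p53-responsive beta-lactamase reporter, dosed 16 h at 37C, 5% CO2; CellTiter-Glo measured in parallel.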

[9] = target: PGR (gene 5241) (UniProt P06401); experiment: TOX21_PR_BLA_Followup_Agonist_ratio: Tox21 HEK293 Progesterone Receptor (PR) Agonism Beta-lactamase Follow-Up Assay, Ratio (AID 2283933)
How it was run: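 Read-out: ratio of cleaved (ch2) to uncleaved (ch1) beta-lactamase substrate fluorescence, gain-of-signal relative to DMSO baseline. Cells: PR-UAS-bla HEK293T, 2% charcoal-stripped FBS; compound exposure 16 hr, 37C; substrate 2 hr, RT.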

[10] = target: PGR (gene 5241) (UniProt P06401); experiment: TOX21_PR_BLA_Followup_Antagonist_ratio: Tox21 HEK293 Progesterone Receptor (PR) Antagonism Beta-lactamase Follow-Up Assay, Ratio (AID 2283934)
How it was run: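 Read-out: blue/green beta-lactamase FRET ratio (cleaved ch2 over uncleaved ch1), fitted relative to DMSO baseline. Cells: PR-UAS-bla HEK293T, GAL4-UAS reporter, stimulated with 1 nM R5020 final; 16 hr compound exposure, 37C.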

[11] = TOX21_PR_BLA_Followup_Agonist_viability: Viability Assessment in the Tox21 HEK293 Progesterone Receptor (PR) Agonism Beta-lactamase Follow-Up Assay (AID 2283935);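 also: signal loss means lower viability so actives are cytotoxic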
How it was run: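 Luminescent ATP quantitation (CellTiter-Glo, 30 min, room temperature) in the same wells as the beta-lactamase read, on PR-UAS-bla HEK293T cells exposed to compound for 16 hr at 37C in 2% charcoal-stripped serum.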

[12] = TOX21_PR_BLA_Followup_Antagonist_viability: Viability Assessment in the Tox21 HEK293 Progesterone Receptor (PR) Antagonism Beta-lactamase Follow-Up Assay (AID 2283936);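 also: cells exposed to compound with R5020 agonist for 16 h; hits lower the luminescence signal meaning cytotoxicity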
How it was run: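 PR-UAS-bla HEK293T cells in medium with 2% charcoal-stripped FBS were treated with compounds plus R5020 for 16 hr at 37C. After the beta-lactamase read, CellTiter-Glo was added to the same wells and luminescence read after 30 min at room temperature.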

[13] = TOX21_PR_LUC_Followup_Antagonist_viability: Viability Assessment in the Tox21 HEK293 Progesterone Receptor (PR) Antagonism Luciferase Follow-Up Assay (AID 2283940)
How it was run: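 Read-out: CellTiter-Glo ATP luminescence, loss of signal taken as reduced viability. Cells: HEK293-PR-A-luc, 3,000/well, 5 h settling, then 16 h compound exposure at 37C, 0% CO2.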

[14] = TOX21_PR_LUC_Followup_Agonist_viability: Viability Assessment in the Tox21 HEK293 Progesterone Receptor (PR) Agonism Luciferase Follow-Up Assay (AID 2283941);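 also: loss of signal means cytotoxicity so actives lower viability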
How it was run: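 Cytotoxicity counter-screen: ATP content by CellTiter-Glo luminescence, loss of signal = reduced viability. HEK293-PR-A-luc, 3,000 cells/well, compound exposure 16 h, 37C.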

[15] = target: THRB (gene 7068) (UniProt P10828); experiment: TOX21_TRB_BLA_Antagonist_Followup_ratio: Tox21 Thyroid Hormone Receptor beta Antagonism Beta-lactamase (BLA) Follow-Up Assay, Ratio (AID 2283958)
How it was run: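 Read-out: blue/green (460:530 nm) ratio of cleaved to uncleaved CCF4-AM after 2 h at room temperature, fitted against DMSO baseline. HEK293T UAS-bla cells carrying GAL4-human TRβ LBD were exposed 18 h, 37C/5% CO2.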

[16] = TOX21_TRB_BLA_Antagonist_Followup_viability: Viability Assessment in the Tox21 Thyroid Hormone Receptor beta Antagonism Beta-lactamase (BLA) Follow-Up Assay (AID 2283961)
How it was run: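 TRβ-bla HEK293T (human TRβ LBD fused to GAL4 DBD), 3,000 cells/well, 2% charcoal-stripped FBS, phenol red-free medium; 18 h compound exposure, 37C; CellTiter-Glo 30 min RT; luminescence, loss-of-signal readout.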

[17] = target: Retinoic acid receptor RXR-alpha (Homo sapiens) (UniProt P19793); experiment: TOX21_TR_RXR_BLA_Antagonist_Followup_ratio: Tox21 Thyroid Hormone Receptor beta Retinoid X Receptor alpha (RXRa) Antagonism Beta-lactamase (BLA) Follow-Up Assay, Ratio (AID 2283972)
How it was run: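 HEK293T RXRa-bla, 2% charcoal-stripped FBS medium, 16 h compound exposure at 37C, qHTS 11 conc x3. CCF4 FRET ratio ch2/ch1 (460:530), DMSO = baseline, loss-of-signal fit.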

[18] = TOX21_TR_RXR_BLA_Antagonist_Followup_viability: Viability Assessment in the Tox21 Thyroid Hormone Receptor beta Retinoid X Receptor alpha (RXRa) Antagonism Beta-lactamase (BLA) Follow-Up Assay (AID 2283979)
How it was run: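 Follow-up compounds (11 concentrations, triplicate) were incubated 16 h at 37C/5% CO2 with HEK293T RXRa-bla cells seeded at 2,500/well in charcoal-stripped-serum medium. ATP content by CellTiter-Glo luminescence gave viability; curves fitted in both directions against DMSO.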

[19] = target: PGR (gene 5241) (UniProt P06401); experiment: TOX21_PR_LUC_Followup_Antagonist: Tox21 HEK293 Progesterone Receptor (PR) Antagonism Luciferase Follow-Up Assay (AID 2283938);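 also: curve fitted upward as signal gain over DMSO baseline despite antagonist label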
How it was run: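 Cells are grown 5 days in charcoal-stripped-FBS assay medium, plated, left 5 h, then dosed with compound and incubated 16 h. ONE-Glo reagent is added and luminescence read after 30 min.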

Sequence of PGR (gene 5241) (P06401 whole entry, looked up, the tested form may be a part): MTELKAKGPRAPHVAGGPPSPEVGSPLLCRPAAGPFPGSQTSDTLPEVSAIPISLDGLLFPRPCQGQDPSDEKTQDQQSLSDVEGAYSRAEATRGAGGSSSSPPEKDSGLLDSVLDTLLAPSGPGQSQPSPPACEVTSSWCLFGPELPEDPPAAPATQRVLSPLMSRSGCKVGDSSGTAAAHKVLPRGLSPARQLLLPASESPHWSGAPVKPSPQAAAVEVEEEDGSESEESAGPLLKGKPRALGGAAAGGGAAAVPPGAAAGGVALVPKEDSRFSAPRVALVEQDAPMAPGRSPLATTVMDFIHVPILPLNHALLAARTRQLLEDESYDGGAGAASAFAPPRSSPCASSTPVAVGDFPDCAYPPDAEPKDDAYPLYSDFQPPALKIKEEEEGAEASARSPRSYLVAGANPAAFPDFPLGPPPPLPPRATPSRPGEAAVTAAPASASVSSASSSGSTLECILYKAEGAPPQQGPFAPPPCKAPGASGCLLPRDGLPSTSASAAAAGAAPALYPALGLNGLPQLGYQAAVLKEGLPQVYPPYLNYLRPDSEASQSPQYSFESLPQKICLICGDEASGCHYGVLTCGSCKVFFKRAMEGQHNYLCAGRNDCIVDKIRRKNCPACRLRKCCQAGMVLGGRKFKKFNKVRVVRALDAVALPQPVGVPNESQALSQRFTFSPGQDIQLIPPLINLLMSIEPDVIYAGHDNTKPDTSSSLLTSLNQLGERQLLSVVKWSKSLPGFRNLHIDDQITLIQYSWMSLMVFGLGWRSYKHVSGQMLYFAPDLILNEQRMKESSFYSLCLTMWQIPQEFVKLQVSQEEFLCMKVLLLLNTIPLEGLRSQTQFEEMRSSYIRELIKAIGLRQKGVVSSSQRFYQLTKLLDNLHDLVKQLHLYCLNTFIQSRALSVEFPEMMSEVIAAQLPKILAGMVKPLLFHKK
Sequence of Cellular tumor antigen p53 (Homo sapiens) (P04637 whole entry, looked up): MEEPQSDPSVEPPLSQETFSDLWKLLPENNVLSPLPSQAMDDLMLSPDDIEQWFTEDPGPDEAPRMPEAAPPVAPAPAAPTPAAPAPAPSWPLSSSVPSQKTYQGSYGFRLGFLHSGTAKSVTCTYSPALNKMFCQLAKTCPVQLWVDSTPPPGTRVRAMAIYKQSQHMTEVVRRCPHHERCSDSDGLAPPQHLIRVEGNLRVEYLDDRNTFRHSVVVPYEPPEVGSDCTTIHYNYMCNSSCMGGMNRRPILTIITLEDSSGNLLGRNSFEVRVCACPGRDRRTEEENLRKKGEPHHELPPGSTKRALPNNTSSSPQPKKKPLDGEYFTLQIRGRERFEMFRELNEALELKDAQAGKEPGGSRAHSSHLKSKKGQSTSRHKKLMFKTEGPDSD
Sequence of THRB (gene 7068) (P10828 whole entry, looked up, the tested form may be a part): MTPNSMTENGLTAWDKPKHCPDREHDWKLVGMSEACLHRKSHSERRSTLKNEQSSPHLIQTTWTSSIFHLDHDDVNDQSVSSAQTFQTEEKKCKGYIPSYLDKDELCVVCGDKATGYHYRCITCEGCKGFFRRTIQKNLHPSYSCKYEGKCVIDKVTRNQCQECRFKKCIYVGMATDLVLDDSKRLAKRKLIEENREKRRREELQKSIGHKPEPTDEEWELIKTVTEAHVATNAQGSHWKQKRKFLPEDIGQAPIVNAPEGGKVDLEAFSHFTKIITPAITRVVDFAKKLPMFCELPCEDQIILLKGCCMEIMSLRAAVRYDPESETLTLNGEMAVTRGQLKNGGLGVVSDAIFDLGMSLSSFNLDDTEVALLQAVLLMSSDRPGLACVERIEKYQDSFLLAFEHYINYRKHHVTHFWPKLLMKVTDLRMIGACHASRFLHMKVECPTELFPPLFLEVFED
Sequence of Retinoic acid receptor RXR-alpha (Homo sapiens) (P19793 whole entry, looked up): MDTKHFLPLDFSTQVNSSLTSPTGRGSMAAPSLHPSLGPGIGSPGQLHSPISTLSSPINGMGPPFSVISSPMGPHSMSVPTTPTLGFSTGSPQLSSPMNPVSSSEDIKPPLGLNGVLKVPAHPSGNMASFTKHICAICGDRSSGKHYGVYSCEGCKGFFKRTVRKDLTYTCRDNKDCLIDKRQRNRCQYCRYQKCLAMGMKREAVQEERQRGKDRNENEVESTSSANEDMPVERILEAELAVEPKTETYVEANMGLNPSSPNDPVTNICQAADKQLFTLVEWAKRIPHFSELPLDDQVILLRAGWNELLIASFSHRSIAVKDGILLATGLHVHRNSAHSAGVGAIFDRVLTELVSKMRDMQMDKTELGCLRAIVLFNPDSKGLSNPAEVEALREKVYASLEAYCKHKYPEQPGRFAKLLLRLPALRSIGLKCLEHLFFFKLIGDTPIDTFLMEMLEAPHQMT

With `O=P(O)(OCc1ccccc1)OCc1ccccc1` the outcome [1] was “inactive”, the outcome [2] was “inactive” and the outcome [3] was “inactive”. For the same compound, the outcome [4] was “inactive”, the outcome [5] was “inactive” and the AC50 [6] was 86.9 µM (active). The outcome [7] was “inactive” and the outcome [8] was “inactive”.
With `O=C1C(c2[nH]c3ccccc3c2O)=Nc2ccccc21` the outcome [1] was “inactive”, the outcome [2] was “inactive” and the outcome [3] was “inactive”. The outcome [4] was “inactive”, the outcome [5] was “inactive” and the outcome [6] was “inactive”. For the same compound, the outcome [7] was “inactive” and the outcome [8] was “inactive”.
For `NCCCC[C@H](NC(=O)[C@@H]1CCCN1C(=O)[C@@H]1CSSC[C@H](N)C(=O)N[C@@H](Cc2ccc(O)cc2)C(=O)N[C@@H](Cc2ccccc2)C(=O)N[C@@H](CCC(N)=O)C(=O)N[C@@H](CC(N)=O)C(=O)N1)C(=O)NCC(N)=O`, the outcome [1] was “inactive”, the outcome [2] was “inactive” and the outcome [3] was “inactive”. For the same compound, the outcome [4] was “inactive”, the outcome [5] was “inactive” and the outcome [6] was “inactive”. For the same compound, the outcome [7] was “inactive” and the outcome [8] was “inactive”.
With `CN1[C@@H](CC(=O)c2ccccc2)CCC[C@H]1C[C@H](O)c1ccccc1` the outcome [1] was “inactive”, the outcome [2] was “inactive” and the outcome [3] was “inactive”. For the same compound, the outcome [4] was “inactive”, the outcome [5] was “inactive” and the outcome [6] was “inactive”. The outcome [7] was “inactive” and the outcome [8] was “inactive”.
For `CCCC(c1cc(C(C)(C)C)c(O)cc1C)c1cc(C(C)(C)C)c(O)cc1C`, the AC50 [1] was 15 µM (active), the AC50 [2] was 32.8 µM (active) and the AC50 [3] was 19.5 µM (active). The AC50 [4] was 30.6 µM (active), the AC50 [5] was 9.81 µM (active) and the AC50 [6] was 32.2 µM (active). For the same compound, the AC50 [7] was 17.2 µM (active) and the AC50 [8] was 19.7 µM (active).
In the case of `O=C(N/N=C/c1ccccc1O)c1ccncc1`, the outcome [1] is reported as “inactive”, the outcome [2] is reported as “inactive” and the outcome [3] is reported as “inactive”. The outcome [4] was “inactive”, the AC50 [5] was 8.16 µM (active) and the outcome [6] was “inactive”. For the same compound, the outcome [7] was “inactive” and the outcome [8] was “inactive”.
For `CCC(=C(CC)c1ccc(O)cc1)c1ccc(O)cc1`, the AC50 [1] was 38.3 µM (active), the AC50 [2] was 7.14 µM (active) and the outcome [3] was “inactive”. The AC50 [4] was 7.64 µM (active), the outcome [5] was “inactive” and the AC50 [6] was 17.7 µM (active). For the same compound, the outcome [7] was “inactive”, the AC50 [8] was 7.47 µM (active) and the outcome [9] was “inactive”. For the same compound, the AC50 [10] was 23.7 µM (active), the outcome [11] was “inactive” and the outcome [12] was “inactive”. The outcome [13] was “inactive” and the outcome [14] was “inactive”.
For `C[n+]1c2cc(N)ccc2cc2ccc(N)cc21` (tested in a mixture with another compound), the outcome [1] was “inactive”, the AC50 [2] was 11.6 µM (active) and the outcome [3] was “inactive”. For the same compound, the AC50 [4] was 9.45 µM (active), the outcome [5] was “inactive” and the AC50 [6] was 9.47 µM (active). For the same compound, the outcome [7] was “inactive”, the AC50 [8] was 6.18 µM (active) and the AC50 [15] was 36 µM (active). For the same compound, the outcome [16] was “inactive”, the AC50 [17] was 19.2 µM (active) and the AC50 [18] was 16.5 µM (active).
In the case of `COC(=O)C1=C(C)NC(C)=C(C(=O)OCC(C)=O)C1c1ccccc1[N+](=O)[O-]` (stereo not drawn), the outcome [1] is reported as “inactive”, the outcome [2] is reported as “inactive” and the outcome [3] is reported as “inactive”. For the same compound, the outcome [4] was “inactive”, the outcome [5] was “inactive” and the outcome [6] was “inactive”. The outcome [7] was “inactive”, the outcome [8] was “inactive” and the outcome [10] was “inactive”. For the same compound, the outcome [11] was “inactive”, the outcome [12] was “inactive” and the AC50 [19] was 21.5 µM (active). For the same compound, the outcome [13] was “inactive” and the outcome [14] was “inactive”.
